# LMNA splice mod: LMNA splicing modulation. 200,000 compounds, 0.01% hits. AID 1487. HeLa LMNA splicing GFP/RFP minigene ratio, 48 h. Potency, µM (series often up to 46.1 µM), for inactives: at the top dose ratio change, negative = inhibition, hits mostly inhibitors; active = well fitted inhibition curve with a large enough effect in the signal ratio, with a control signal flat, not every such curve was filed as active; inconclusive = small, poorly fitted or top-dose-only effect, or effect the other way, or a change in a side signal; the % refers to the signal ratio; note: % is set by controls: 0 for no effect and ±100 for the full control effect
#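 S3 HeLa cells stably expressing lamin A-EGFP splicing minigene plus DsRed2, 600 cells/well, 48 h compound exposure at 37C. Laser-scanning cytometry; analysed as GFP (500-530 nm)/RFP (575-640 nm) total intensity ratio; 0.5% DMSO vehicle.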
# HttQ103 aggreg: mutant huntingtin aggregation inhibition | Potency, µM (series often up to 46.1 µM), for inactives: at the highest dose activity change, negative = inhibition, most hits filed as inhibitors | PC12 HttQ103-GFP aggregates, Acumen cytometry, 40 h | 220,000 compounds, 1.1% hits; note: % is set by controls: 0 for no effect and ±100 for the full control effect; nearly all actives have a fitted effect of over 60% in size
#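 Aggregates are detected as GFP objects 1–25 µm with signal 6 STDEV over background in lysates of induced PC12 cells. These carry Huntingtin exon 1 with 103 glutamines fused to GFP under an ecdysone promoter; compounds titrated.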
# HPGD inh: blocks human HPGD enzyme activity. AID 894. 150,000 compounds, 4.3% hits. purified HPGD, NADH fluorescence kinetic, PGE2 substrate. Potency, µM, for the others: at the highest dose activity change, negative = inhibition, usual class: inhibitors. P15428; active = well fitted inhibition curve with a large enough effect, not every such curve was filed as active; inconclusive = small, poorly fitted or top-dose-only effect, or another doubt; inactive = no such curve, though single readings can be large or run the other way; note: % is set by controls: 0 for no effect and ±100 for the full control effect
# Target sequence (P15428 whole entry, looked up): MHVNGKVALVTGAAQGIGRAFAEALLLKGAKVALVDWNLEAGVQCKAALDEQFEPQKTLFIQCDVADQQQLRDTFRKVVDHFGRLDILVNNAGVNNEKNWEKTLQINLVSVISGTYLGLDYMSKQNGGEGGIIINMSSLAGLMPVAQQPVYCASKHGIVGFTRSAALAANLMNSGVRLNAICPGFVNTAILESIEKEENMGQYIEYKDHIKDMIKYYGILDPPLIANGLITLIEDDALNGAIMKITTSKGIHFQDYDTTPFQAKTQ
#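 20 nM HPGD preincubated 15 min at room temperature with compound in 50 mM Tris-HCl pH 8, 0.01% Tween 20. Started with 1 mM NAD+ and 30 uM prostaglandin E2; NADH fluorescence (360/450 nm) read 5 times over 30-s intervals, last minus first.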
# KinaseGlo FLuc: counter-screen: inhibitors of Kinase-Glo firefly luciferase | 200,000 compounds, 0.28% hits | AID 1379 | Kinase-Glo luciferase, ATP luminescence, 8 min | Q27757 | Potency, µM (series often up to 38.3 µM), inactives show at the top dose activity change, negative = inhibition, most hits filed as inhibitors; note: % is set by controls: 0 for no effect and ±100 for the full control effect; nearly all actives have a fitted effect of over 60% in size
#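 Light output from Kinase-Glo luciferase with luciferin and 10 uM ATP in 50 mM imidazole pH 7.2, KCl, MgCl2, Tween 20, BSA; compound pin-delivered, 8-min ambient incubation, then luminescence read.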
# HTT cytoprotect: Huntington cell model cytoprotection by ATP luminescence; PC12 HTT-Q103 induced, cytoprotection, ATP luminescence, 40 h; Potency, µM (highest dose often 56.4 µM), for the others: cytoprotection (ATP increase), actives largely listed as activators; 230,000 compounds, 0.14% hits; AID 1471; note: % of control where 0% means no effect; nearly all actives have a fitted effect of over 45% in size
#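 Rat PC12, Q103 Htt exon1-GFP fusion, ecdysone promoter; tebufenozide inducer 100 nM final; compound titration; qHTS, 1500 cells/well; ATPlite luminescent read.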
# ALDH1A1 inh: ALDH1A1 (human) enzyme inhibition. Purified ALDH1A1, NADH fluorescence, propionaldehyde substrate. Potency, µM (series often up to 75.3 µM), for the others: at the highest dose activity, negative = inhibition, usual class: inhibitors. 220,000 compounds, 7.3% hits. AID 1030; active = well fitted inhibition curve with a large enough effect, not every such curve was filed as active; inconclusive = small, poorly fitted or top-dose-only effect, or another doubt; inactive = no such curve, though single readings can be large or run the other way;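 note: plate controls were no enzyme wells and a reference inhibitor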
# Target sequence (P00352 whole entry, looked up): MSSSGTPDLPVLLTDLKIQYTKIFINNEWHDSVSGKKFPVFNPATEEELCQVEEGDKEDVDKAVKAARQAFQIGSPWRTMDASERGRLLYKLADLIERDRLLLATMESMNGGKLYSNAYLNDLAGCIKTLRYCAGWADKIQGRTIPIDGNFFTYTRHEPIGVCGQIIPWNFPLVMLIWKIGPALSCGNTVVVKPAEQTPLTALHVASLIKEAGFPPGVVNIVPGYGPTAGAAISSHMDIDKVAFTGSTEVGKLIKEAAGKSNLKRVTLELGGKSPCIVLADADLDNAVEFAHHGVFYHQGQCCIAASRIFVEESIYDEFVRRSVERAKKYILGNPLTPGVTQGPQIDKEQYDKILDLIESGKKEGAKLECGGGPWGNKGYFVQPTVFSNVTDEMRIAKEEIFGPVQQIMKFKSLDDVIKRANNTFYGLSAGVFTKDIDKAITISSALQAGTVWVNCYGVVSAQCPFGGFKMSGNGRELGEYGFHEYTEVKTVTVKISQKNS
# The depositor's hits bear a star; ? = inconclusive; . = not tested or not shown; [ ] = dose if it differs, or a comment. Sampled rows, rich in hits. Any-hit rate of the full collection: about 9%. Unless noted, calls come from the whole dose curve; as a rule, active = well fitted curve in the direction sought with a large enough effect; inconclusive = small, poorly fitted or top-dose-only effect, or another doubt; inactive = no such curve, though single readings can be large; an effect the other way counts as inactive or inconclusive. Potency is the fitted concentration of half-maximal effect.
SMILES,LMNA splice mod,HttQ103 aggreg,HPGD inh,KinaseGlo FLuc,HTT cytoprotect,ALDH1A1 inh
NNC(=O)c1nc[nH]c1C(=O)Nc1ccccc1[N+](=O)[O-],-7.5%[46 µM],-4.8%,.,-3.5%,-62.6%,0.794µM*
Cc1c(N=Nc2c(-c3ccc([N+](=O)[O-])cc3)[nH]n(C(N)=S)c2=O)cccc1[N+](=O)[O-],.,?,.,-1.6%,.,22.4µM*
CC1CCCCN1C(=O)CN1CCSc2ccccc21 (centres undefined),11.9%[46 µM],.,.,.,.,.
O=C1CN(C(=O)c2ccccc2)c2ccccc2N1,2.7%,?,-17.4%,-0.5%,-3.7%,-0.4%
CCOC(=O)c1ccc(NC(=O)C2CCCO2)cc1 (centres undefined),0.8%,2.1%,25.1µM*,1.9%,-12.5%,-12.5%
CC(=O)Nc1ccc(/C(C)=N\NC(=O)c2ccc(-c3ccccc3)cc2)cc1,.,10.2%,.,-0.1%,-26.6%,22.4µM*
O=C(CN1CCN(c2ccccc2)CC1)N1CCc2[nH]c3ccccc3c2C1,-2.6%,13.1%,-3.7%,-5.7%,-28.9%,-4.7%
COC(=O)CC[C@@H](C)[C@@H]1CC[C@@H]2[C@@H]3CC[C@H]4C[C@@H](O)CC[C@@]4(C)[C@@H]3CC[C@]21C,.,.,-8.9%,-2.2%[7.66 µM],-0.9%[10 µM],4.4%[13.5 µM]
C=CCc1cccc(C2C(C)CCC3C(=O)N4C(CCC(C)C4c4cccc(CC=C)c4)C(=O)N32)c1 (centres undefined),.,.,.,.,-0.2%[10 µM],6.31µM*
CC(Oc1ccc(F)cc1)C(=O)/C=C\N(C)C (centres undefined),-9.6%,-2.5%,-26.2%,2.0%,-13.5%[10 µM],7.5%
Cc1cc(C(F)(F)F)n(-c2nc(C(=O)N/N=C/c3ccc(F)cc3)cs2)n1,?,?,28.2µM*,0.2%,-54.4%,?
CC(=O)N1CCN(Cc2nc(-c3cccc(Cl)c3)no2)CC1,14.7%[46 µM],10.6%[9.22 µM],.,0.1%,?,4.3%
O=[N+]([O-])c1ccc(-n2nnnc2CN2CCOCC2)cc1,?,.,.,-2.6%,.,6.7%
CC(=O)NC(=S)Nc1ccc(NC(=O)c2cccnc2Cl)cc1,.,?,.,.,37.3%[10 µM],.
COc1cc(O)oc1C=Nc1ccc(Cl)cc1Cl,9.3%,13.0%,?,-5.6%,-0.6%,14.1µM*
O=C(NCCc1ccccc1)c1ccc(Br)o1,12.6%,-4.2%,?,-0.3%,-11.1%,?
O=S(=O)(Nc1nccs1)c1ccc(NS(=O)(=O)c2cccs2)cc1,-1.6%,9.5%,-9.0%,6.3%,17.1%,17.8µM*
CC(C)(C)c1ccc(C(=O)Nc2ccc(N3CCOCC3)cc2)cc1,?,-1.4%,-6.2%,-0.1%,-27.8%,-4.2%
COCCOC(=O)c1c(C)oc2ccc(OS(C)(=O)=O)cc12,.,7.9%[9.22 µM],.,-2.6%,3.8%[10 µM],-3.2%
COc1ccc(C=O)cc1OC(=O)C1(C)Cc2ccccc2C(=O)O1 (centres undefined),.,10.1%,.,2.4%,.,5.01µM*
CCCCCCCCCCCCCCC(C(=O)O)C(O)(CC(=O)OC)C(=O)O (centres undefined),-18.6%,.,15.8µM*,-2.0%,.,-1.6%
Cc1cc(C)n2nc(C(=O)OCC(=O)N3CCC3)nc2n1,?,25.8%,.,1.4%,35.9%[10 µM],2.8%
COc1ccc(/C(C)=N/N=C(\C)c2ccc(OC)cc2OC)c(OC)c1,9.5%,13.1%,0.7%,-2.2%,-0.6%[10 µM],12.8%
Cc1nc(Nc2nc3ccccc3o2)nc(C)c1C,.,-10.9%,.,11.2µM*,-147.0%,-5.1%
O=C1c2cccc3cccc(c23)C(=O)N1CC1CCCO1 (centres undefined),8.8%[46 µM],-12.7%,.,0.5%,-20.6%,?
SMILES,LMNA splice mod,HttQ103 aggreg,HPGD inh,KinaseGlo FLuc,HTT cytoprotect,ALDH1A1 inh
CC(=O)n1nc(-c2ccccc2)nc1NCc1ccc(F)cc1,-5.2%,-16.2%,-18.6%,-0.1%,-6.6%,-2.9%
CC(=N/O)/C(C)=N\NC(=O)c1ccccn1,-7.2%[9.22 µM],3.5%,.,?,-92.0%,11.7%
COc1ccccc1/C=c1\sc2nc(-c3ccccc3OC)nn2c1=O,12.2%,0.8%,-7.6%,-6.3%,2.2%,6.5%
Cc1cc(C)nc(SCC(=O)NC2=NC(=O)C(C)S2)n1 (centres undefined),5.6%,-1.9%,?,4.7%,8.4%[10 µM],22.4µM*
Cc1ccc(NC2=C(NCCO)C(=O)c3ccccc3C2=O)cc1,?,-15.9%,-2.5%,-6.2%,3.5%[10 µM],22.4µM*
O=C(CN1C(=O)CC(c2ccco2)Sc2ccccc21)NCC1CCCO1 (centres undefined),0.9%,6.4%,-9.5%,-3.5%,-21.4%,10µM*
O=S1(=O)N=C(Nc2ccc(N3CCOCC3)cc2)c2ccccc21,-9.1%,12.0%,0.9%,0.0%,-29.3%,-0.1%
COc1ccc(N2C(=O)C(=O)/C(=C(/O)c3ccc(C)cc3)C2c2cccnc2)cc1 (centres undefined),-10.6%,-15.9%,-14.8%,-3.0%,-2.3%[10 µM],7.94µM*
C=C(C)C1Cc2c(C)nn(-c3nc(C)cc(C)n3)c2C1 (centres undefined),?,10.7%,-16.8%,-9.4%,-51.3%,20µM*
COc1ccccc1C(=O)NC(=S)NNC(=O)c1sc2ccccc2c1Cl,-5.8%,-26.3%,31.6µM*,2.0%,?,-5.0%
CCOC(=O)c1ccccc1NC(=O)c1c(O)c2ccccc2n(CC)c1=O,?,?,-20.3%,0.9%,?,-3.2%
Brc1cccc(-c2cnc3n2CCCCC3)c1,?,?,?,-3.0%,-36.5%,-6.0%
c1ccc(Cc2noc(CN3CCCN(C4Cc5ccccc5C4)CC3)n2)cc1,?,13.7%[9.22 µM],.,0.2%,27.0%[10 µM],1.4%
O=C1NN(c2ccccc2)C(=O)/C1=C\c1ccccc1OCC(=O)N1CCOCC1,10.0%,13.0%,15.8µM*,-2.5%,22.4%,?
O=C(CSc1nnc(-c2cccnc2)o1)c1cc2ccccc2oc1=O,3.1%,?,-15.8%,-4.1%,6.1%,?
Cc1nc2cc(NC(=O)COc3ccc(C#N)cc3)ccc2n1-c1ccccc1,?,-1.0%,-14.4%,-1.8%,13.3%,11.2µM*
Cc1cc(C(C)(C)C)cc(S(=O)(=O)NCC(=O)O)c1C,-5.7%,8.3%,0.2%,6.5%,-3.8%,8.91µM*
CN(C)C(=O)CC12CC3CC(C1)CC(CC(=O)N(C)C)(C3)C2,.,2.3%,.,-0.5%,-32.7%,0.8%
CCOC(=O)c1sc2ncn(C(CC)C(=O)OC)c(=O)c2c1C (centres undefined),0.9%,-9.8%,?,-1.5%,-6.4%,?
Cc1c([N+](=O)[O-])c(C/C=N/O)nn1C,.,5.0%[9.22 µM],.,.,18.9%[10 µM],.
CC1CCCCN1S(=O)(=O)c1ccc(S(=O)(=O)N(Cc2ccccc2)Cc2ccco2)cc1 (centres undefined),-9.6%,-19.3%,-11.4%,-0.4%,17.4%[10 µM],7.08µM*
